AGP1 TOR yeast: yeast TOR pathway AGP1-GFP modulation. AID 2066. S. cerevisiae AGP1-GFP multiplex flow cytometry, 3 h; GFP as percent of DMSO wells. GFP response vs DMSO, % at 10 µM. 320,000 compounds, 0.02% hits;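 active = GFP response relative to DMSO above a set limit, near screen average plus 3 SD, cut at about 150% in these data; inconclusive = fewer than 70 cells counted for the yeast strain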;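 note: median GFP channel fluorescence of the gated AGP1 strain per well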
MEP2-GFP yeast: modulators of TOR pathway MEP2-GFP in S. cerevisiae; GFP response vs DMSO, % at 10 µM; AID 2016; S. cerevisiae MEP2-GFP strain, flow cytometry GFP, 3 h; 100% = DMSO control level; 330,000 compounds, 0.51% hits;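 active = GFP response versus DMSO above a set limit, roughly screen mean plus 3 SD, cut at about 180% in these data; inconclusive = fewer than 70 cells counted for a yeast strain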;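 note: median GFP fluorescence of the barcode-gated MEP2-GFP cells per well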
CIT2-GFP yeast: modulators of TOR pathway CIT2-GFP in S. cerevisiae | 320,000 compounds, 0.065% hits | GFP response vs DMSO, % at 10 µM | S. cerevisiae CIT2-GFP strain, flow cytometry, 3 h; 100 means same as DMSO wells;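 active = GFP response relative to DMSO above a set limit, near the screen mean plus 3 SD, cut at about 150% in these data; inconclusive = Fewer than 70 cells measured for a yeast strain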;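 note: ratio of well median GFP fluorescence to mean of DMSO wells on the plate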
RPL19A TOR yeast: alters RPL19A-GFP fluorescence in TOR pathway yeast screen; 330,000 compounds, 0.3% hits; S. cerevisiae RPL19A-GFP strain, flow cytometry, 3 h; hits give low values; percent response vs DMSO, % at 10 µM;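 active = percent response vs DMSO below 50%; inconclusive = fewer than 70 events counted for the yeast strain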;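 note: median channel GFP fluorescence of the barcoded RPL19A-GFP strain; ratio of sample median GFP to plate DMSO average so 100% = DMSO; lower means less RPL19A-GFP as with rapamycin TOR inhibition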
LAP4 TOR yeast: alters LAP4-GFP fluorescence in TOR pathway yeast screen. S. cerevisiae LAP4-GFP multiplex, flow cytometry GFP, 3 h; median GFP as percent of DMSO wells. 320,000 compounds, 0.34% hits. AID 2023. GFP response vs DMSO, % at 10 µM;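 active = GFP response vs DMSO above a set limit, about the screen mean plus 3 SD, cut at about 150% in these data; inconclusive = under 70 cell events counted for the yeast strain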
LAP4-GFP pick2: reconfirmed LAP4-GFP TOR pathway modulator in yeast. shares compounds with LAP4 TOR yeast. S. cerevisiae LAP4-GFP strain, flow cytometry GFP, 3 h. GFP response vs DMSO, % at 10 µM. 590 compounds, 20% hits;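 active = GFP signal as percent of the solvent control above about 150%, meaning raised reporter expression, limit read from the data; inconclusive = fewer than 70 cells counted in the well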;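 note: ratio of well median GFP fluorescence to plate DMSO mean so 100% = DMSO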
MEP2-GFP pick2: yeast MEP2-GFP modulation, second cherry pick. shares compounds with LAP4 TOR yeast. S. cerevisiae MEP2-GFP strain, flow cytometry GFP, 3 h. GFP response vs DMSO, % at 10 µM. 590 compounds, 10% hits;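 active = GFP signal above 150% of the solvent control wells, that is a rise of more than half; inconclusive = fewer than 70 yeast cells counted in the well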;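 note: median channel GFP fluorescence of all gated yeast cells per well; ratio of median GFP to plate DMSO average so 100% = DMSO level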
RPL19A-GFP pick2: reconfirmed modulator of RPL19A-GFP TOR reporter in yeast; S. cerevisiae RPL19A-GFP strain, flow cytometry GFP, 3 h; hits give low values; 100% means same as DMSO wells; GFP response vs DMSO, % at 10 µM; AID 2623; 590 compounds, 3% hits; shares compounds with LAP4 TOR yeast;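 active = under 65% GFP response relative to DMSO; inconclusive = yeast strain with under 70 measured events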;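 note: median GFP channel fluorescence per well over the all cells gate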
CIT2 GFP CP2: yeast CIT2-GFP TOR reporter modulation, second cherry pick. 590 compounds, 8% hits. GFP response vs DMSO, % at 10 µM. shares compounds with LAP4 TOR yeast. S. cerevisiae CIT2-GFP strain, flow cytometry GFP, 3 h; DMSO control wells read 100%;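 active = GFP response vs DMSO above about 150%, limit read from the data; inconclusive = fewer than 70 events counted for a yeast strain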;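 note: median green fluorescence per well over all gated yeast cells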
AGP1 GFP CP2: reconfirmed modulator of AGP1-GFP TOR reporter in yeast; shares compounds with LAP4 TOR yeast; S. cerevisiae AGP1-GFP strain, flow cytometry GFP, 3 h; percent response vs DMSO, % at 10 µM; 590 tested, under 10 active; AID 2643;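 active = over 150 percent of DMSO response; inconclusive = yeast strain measured with under 70 events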;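 note: median GFP channel fluorescence over all cells without mother daughter split; sample median GFP divided by mean DMSO control so 100% equals DMSO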
s288c autofluor: compound is autofluorescent in yeast s288c cells. shares compounds with LAP4 TOR yeast. fluorescence change (kMESF span) at 33 µM. S. cerevisiae s288c, 520 nm autofluorescence, flow cytometry, 3 h; hits give high values; zero means same as solvent-only cells. 610 tested, under 10 active;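 active = fluorescence span over the dose series, or activity score, above about 33, limit read from the data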
* hit, by the source's call. Hits are enriched below; roughly 0.93% of the tested compounds scored in any of these assays.

How did O=C(O)c1ccccc1C(=O)N1N=C(c2ccccc2)CC1c1ccccc1O (configuration not stated) do in these assays?
AGP1 TOR yeast: 94; MEP2-GFP yeast: 101; CIT2-GFP yeast: 98; RPL19A TOR yeast: 102; LAP4 TOR yeast: 91

What do the screens show for `CC(C)(CNC(=O)Cc1ccc(Br)cc1)N1CCOCC1`?
AGP1 TOR yeast: 101; MEP2-GFP yeast: 134; CIT2-GFP yeast: 93; RPL19A TOR yeast: 100; LAP4 TOR yeast: 110

How did COc1ccc(-c2noc(CNS(=O)(=O)c3ccccc3)n2)cc1 do in these assays?
AGP1 TOR yeast: 102; MEP2-GFP yeast: 98; CIT2-GFP yeast: 95; RPL19A TOR yeast: 102; LAP4 TOR yeast: 92

What do the screens show for `CC1(C)CCC[C@]2(C)[C@H]3CC(=O)O[C@]3(C)CC[C@@H]12`?
AGP1 TOR yeast: 97; MEP2-GFP yeast: 113; CIT2-GFP yeast: 96; RPL19A TOR yeast: 106; LAP4 TOR yeast: 92

How did O=C(O)c1ccc(N/N=C/c2ccc(-c3ccc(Cl)cc3Cl)o2)cc1 do in these assays?
AGP1 TOR yeast: 95; MEP2-GFP yeast: 106; CIT2-GFP yeast: 104; RPL19A TOR yeast: 111; LAP4 TOR yeast: 100

Results for CN(C)S(=O)(=O)c1cccc(C(=O)Nc2ccccc2C(=O)NC2CC2)c1 ?
AGP1 TOR yeast: 115; MEP2-GFP yeast: 109; CIT2-GFP yeast: 93; RPL19A TOR yeast: 92; LAP4 TOR yeast: 152*; LAP4-GFP pick2: 104; MEP2-GFP pick2: 105; RPL19A-GFP pick2: 100; CIT2 GFP CP2: 102; AGP1 GFP CP2: 98

What do the screens show for `COC(=O)c1cc(S(=O)(=O)NCCCc2ccco2)c[nH]1`?
AGP1 TOR yeast: 93; MEP2-GFP yeast: 99; CIT2-GFP yeast: 98; RPL19A TOR yeast: 99; LAP4 TOR yeast: 92

Results for C=CCNC(=O)C1CCN(S(=O)(=O)c2cccs2)CC1 ?
AGP1 TOR yeast: 98; MEP2-GFP yeast: 106; CIT2-GFP yeast: 111; RPL19A TOR yeast: 107; LAP4 TOR yeast: 90

How did O=C(Oc1oc(-c2ccco2)nc1C=Nc1ccccc1)c1ccoc1 do in these assays?
AGP1 TOR yeast: 72; MEP2-GFP yeast: 87; CIT2-GFP yeast: 87; RPL19A TOR yeast: 91; LAP4 TOR yeast: 217*; s288c autofluor: -9.6

Results for Cc1c(Br)c(=O)oc2c(Br)c(O)c(O)cc12 ?
AGP1 TOR yeast: 25; MEP2-GFP yeast: 159; CIT2-GFP yeast: 88; RPL19A TOR yeast: 59; LAP4 TOR yeast: 85; LAP4-GFP pick2: 97; MEP2-GFP pick2: 97; RPL19A-GFP pick2: 98; CIT2 GFP CP2: 107; AGP1 GFP CP2: 101; s288c autofluor: -0.1

Results for NNC(=O)Cn1c(-c2ccccn2)nc2ccccc21 ?
AGP1 TOR yeast: 99; MEP2-GFP yeast: 104; CIT2-GFP yeast: 104; RPL19A TOR yeast: 104; LAP4 TOR yeast: 94

What do the screens show for `Cc1ccc(/C=c2\sc3nc(-c4cccs4)nn3c2=O)o1`?
AGP1 TOR yeast: 104; MEP2-GFP yeast: 149; CIT2-GFP yeast: 125; RPL19A TOR yeast: 103; LAP4 TOR yeast: 174*; s288c autofluor: 1.4

Results for COc1ccc(-c2cn(Cc3ccc(C(=O)c4ccccc4)cc3)nn2)cc1 ?
AGP1 TOR yeast: 97; MEP2-GFP yeast: 114; CIT2-GFP yeast: 105; RPL19A TOR yeast: 87; LAP4 TOR yeast: 164*; LAP4-GFP pick2: 100; MEP2-GFP pick2: 96; RPL19A-GFP pick2: 99; CIT2 GFP CP2: 120; AGP1 GFP CP2: 100

What do the screens show for `CCCN(CCC)c1nc(C#N)nc(N(CCC)CCC)n1`?
AGP1 TOR yeast: 75; MEP2-GFP yeast: 131; CIT2-GFP yeast: 87; RPL19A TOR yeast: 51; LAP4 TOR yeast: 90; LAP4-GFP pick2: 103; MEP2-GFP pick2: 102; RPL19A-GFP pick2: 99; CIT2 GFP CP2: 107; AGP1 GFP CP2: 102

What do the screens show for `COc1ccccc1C(=O)NC(=O)COC(=O)CCS(=O)(=O)c1ccc(C)cc1`?
AGP1 TOR yeast: 107; MEP2-GFP yeast: 98; CIT2-GFP yeast: 108; RPL19A TOR yeast: 98; LAP4 TOR yeast: 108

How did CC(=O)C1C(c2ccc(F)cc2)c2c(noc2C)CC1(C)O (configuration not stated) do in these assays?
AGP1 TOR yeast: 108; MEP2-GFP yeast: 94; CIT2-GFP yeast: 96; RPL19A TOR yeast: 100; LAP4 TOR yeast: 109

What do the screens show for `CC1=CC(C)(C)N(C(=O)CSc2ncn[nH]2)c2ccc(C)cc21`?
AGP1 TOR yeast: 104; MEP2-GFP yeast: 102; CIT2-GFP yeast: 95; RPL19A TOR yeast: 101; LAP4 TOR yeast: 103

How did COc1ccc(Cc2nc3ccc(C(=O)N(C)C(C)c4ccon4)cc3o2)cc1 (configuration not stated) do in these assays?
AGP1 TOR yeast: 106; MEP2-GFP yeast: 82; CIT2-GFP yeast: 98; RPL19A TOR yeast: 101; LAP4 TOR yeast: 190*; LAP4-GFP pick2: 100; MEP2-GFP pick2: 101; RPL19A-GFP pick2: 98; CIT2 GFP CP2: 96; AGP1 GFP CP2: 100

What do the screens show for `CCOc1ccc2nc(N/C(N)=N/C(=S)Nc3ccc(C)c(C)c3)nc(C)c2c1`?
AGP1 TOR yeast: 96; MEP2-GFP yeast: 102; CIT2-GFP yeast: 97; RPL19A TOR yeast: 102; LAP4 TOR yeast: 103

How did Oc1ccc(COCc2ccccc2)c2cccnc12 do in these assays?
AGP1 TOR yeast: 102; MEP2-GFP yeast: 96; CIT2-GFP yeast: 99; RPL19A TOR yeast: 97; LAP4 TOR yeast: 160*; s288c autofluor: 0.4
